This is an account of results in PubChem BioAssay (NCI).

This is part of a sample that, as a whole, favours compounds with a hit. Of some 83,000 tested, about 20% had one in any assay.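 The endpoint reported here, percent growth, reads 100 for growth as untreated, 0 for no net growth and -100 for all cells dead.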 A number with no mark means an inactive call. The source made the active and inactive calls.

This experiment relates to SN12C renal. The experiment in a line: NCI-60 one-dose screen, 48 h (100 = growth as untreated, 0 = no growth, -100 = all killed). The settings on record: 10 µM unless noted. How it is done:
Growth inhibition of the SN12C human tumor cell line is measured as a screen for anti-cancer activity. Cells are grown in 96 well plates and exposed to the test compound for 48 hours. Compounds are tested at a single concentration, which is 10^-5 M for most compounds. The reported endpoint is percent growth (GI% or GIPRCNT), where numbers from 0 - 100% represent growth inhibition, and numbers from -100% - 0 represent cell death. For example, a value of 40 represents 60% growth inhibition. A value of 0 means no net growth occurred over the course of the experiment. A value of -40 indicates 40% of cells at the beginning of the experiment died by the end of the experiment. A value of -100 means all cells are dead at the end of the experiment.
NCI-60 Human Tumor Cell Lines Screen was performed using the standard one-dose NCI protocol, which is described in more detail at https://dtp.cancer.gov/discovery_development/nci-60/default.htm.
Compounds with GIPRCNT values below 10 were considered active. Activity score was based on GIPRCNT using the following formula: […]
Score is 0 for GIPRCNT values of 100 or above, 50 for GIPRCNT values of 0, and 100 for GIPRCNT values of -100.
Regarding `CC1(C)CC[C@]2(C(=O)OC(=O)[C@]34CCC(C)(C)C[C@@H]3C3=CC[C@@H]5[C@@]6(C)CCC(=O)C(C)(C)[C@@H]6CC[C@@]5(C)[C@]3(C)CC4)CC[C@]3(C)C(=CC[C@@H]4[C@@]5(C)CCC(=O)C(C)(C)[C@@H]5CC[C@]43C)[C@H]2C1`, the growth was 55.8% [100 µM].

Take `COc1cc(-c2nc(SCCC(C)C)nc(Nc3ccccc3)c2C#N)cc(OC)c1OC`: the growth is 89.5%.

With `Nc1cccc2c1C(=O)c1cccc(NC(=O)c3ccccc3)c1C2=O`, the growth is 47.1%.

Consider `Cn1cc(-c2nnc(-c3cn(C)c4ncc(Br)cc34)o2)c2ccccc21`, for which the growth was 88.2%.

For the molecule `CCCCCCCCCCCCNC(=S)N/N=C/c1ccccc1O`, the growth is 69.4%.

In the case of `COc1ccc(OC)c([N+](=O)[O-])c1C(=O)CNC(C)=O`, the growth is 100%.

As to `COc1ccc(-c2cc(-c3ccc(OC)c(OC)c3)nc(SCCCCCC(=O)NO)n2)cc1`, the growth was 77%.

As to `C[n+]1cccc(NC(=O)c2ccc3ccc4ccc(C(=O)Nc5ccc[n+](C)c5)nc4c3n2)c1`, the growth is -14.8% (active).

`COc1cc(/C=C/C(=O)/C=C/c2ccc(-n3ccnc3C)cc2)ccc1O`: the growth was 91.4%.

As for `CCN(CC)c1cc(N)c(Cc2c(N)cc(N(CC)CC)cc2Cl)c(Cl)c1`, the growth is 21.8%.

Turning to `CCOC(=O)CCC[P+](c1ccccc1)(c1ccccc1)c1ccccc1`, the growth was 82%.

As to `C=C(C)[C@@H]1CC[C@]2(C(=O)O)CC[C@]3(C)[C@H](CC[C@@H]4[C@@]5(C)C/C(=C/c6ccco6)C(=O)C(C)(C)[C@@H]5CC[C@]43C)[C@@H]12`, the growth is -70.6% [100 µM] (active).

`Nc1ccc(Cl)c([N+](=O)[O-])c1`: the growth is 105%.

With `C=C(C)[C@@H]1CC[C@]2(C(=O)NCCCN)CC[C@]3(C)[C@H](CC[C@@H]4[C@@]5(C)CC[C@H](O)C(C)(C)[C@@H]5CC[C@]43C)[C@@H]12`, the growth was -34.7% [100 µM] (active).

For the molecule `N#CCCc1c[nH]c2ccccc12`, the growth was 101%.

Regarding `CCCCCCCCN(CCCCCCCC)CC(O)c1ccc(Cl)c(C)c1Cl` (stereo not given), the growth is 84%.

On to `CC1(C)C(=O)/C(=C\c2cccnc2)C[C@]2(C)[C@H]3CC[C@@H]4[C@H]5[C@H](C(=O)/C=C/c6cccnc6)CC[C@]5(C(=O)O)CC[C@@]4(C)[C@]3(C)CC[C@@H]12`, for which the growth is -29.4% [100 µM] (active).

On to `CCOc1cccc2c(NC(C)CCCN(CC)CC)c(C)cnc12` (stereo not given), for which the growth was 95.2%.

As to `NC(=O)CC1C=CCC1` (stereo not given), the growth was 99.4%.

As to `CCN(CC)CCCC(C)Nc1c2ccc(C)cc2nc2ccc(OC)cc12` (stereo not given), the growth is 43.3%.

`CN(C)C(=S)Sc1ccc([N+](=O)[O-])cc1[N+](=O)[O-]`: the growth was 41.8%.

As for `CCOC(=O)c1nn(C2CCCCO2)c2ccc(NC(=O)Cn3nnc4ccccc43)cc12` (stereo not given), the growth is 97.6%.

As for `CC1(C)CC[C@]2(C(=O)O)CC[C@]3(C)C(=CC[C@@H]4[C@@]5(C)C/C(=C/c6ccco6)C(=O)C(C)(C)[C@@H]5CC[C@]43C)[C@@H]2C1`, the growth was -52.3% [100 µM] (active).

Turning to `C[C@@H]1C[C@H]2C(=O)O[C@@H](C)[C@H](NC(=O)[C@H](Cc3cc(F)cc(F)c3)NC(=O)Nc3ccc(C4CC4)cc3F)C(=O)N3CCC[C@H]3C(=O)N3CCCC[C@H]3C(=O)N[C@@H](C)C(=O)N2C1`, the growth is 15.8%.

Turning to `O=C(N=c1n(-c2ccccc2)nc2n1CCN2C1=NCCN1C(=O)c1ccc(Cl)cc1)c1ccc(Cl)cc1`, the growth was 80.8%.

As for `C/C=C/C1OC23CCCCC2C(C#N)(C(=N)O3)C1(C#N)C#N` (stereo not given), the growth was 93.7%.

Take `N#C/C(C(=O)c1ccccc1)=C1/C(=O)Nc2ccc(F)cc21`: the growth was 98%.

Consider `c1cc2ccc1CNCCN1CCNCc3ccc(cc3)Oc3ccc(cc3)CNCCN(CCNCc3ccc(cc3)O2)CCNCc2ccc(cc2)Oc2ccc(cc2)CNCC1`, for which the growth is -80.5% (active).

In the case of `O=C1/C(=C\c2cn(CC(O)CN3CCCCC3)c3ccccc23)c2ccccc2N1c1c(Cl)cccc1Cl` (stereo not given), the growth was -68.2% (active).

Take `Cc1ccc(-c2cn(C/C=C3\C=CN(S(=O)(=O)c4ccccc4)CC3)nn2)cc1`: the growth was 91.9%.

As for `CCNc1cc2c(cc1Br)-c1ccccc1C2=O`, the growth is 94.5%.

As for `COc1cccc(-c2[nH]c(=S)ncc2C(=O)c2ccccc2)c1`, the growth is 94.4%.

Turning to `Cc1ccc(N)c(O)c1`, the growth was 115%.

In the case of `C#CCNC(=O)CC[C@]1(C)[C@H]2CC[C@@H]3[C@@H]([C@@](C)(O)CCC=C(C)C)CC[C@@]3(C)[C@]2(C)CC[C@H]1C(=C)C`, the growth is 43.9% [100 µM].

In the case of `O=C(Nc1cccc2ccccc12)c1cc2ccccc2cc1O`, the growth was 7.28% (active).

With `O=C(Nc1ccc(Oc2ccc(F)cc2)c(Cl)c1)c1cccnn1`, the growth is 63.8%.

For the molecule `Cc1ccc2c(n1)C(=O)C(Cl)=C(Nc1ccc(N3CCN(C)CC3)cc1)C2=O`, the growth is -88.5% (active).

On to `CSc1nc(N)c(N=Nc2ccc(S(=O)(=O)Nc3nnc(C)s3)cc2)c(=O)[nH]1`, for which the growth was 92.1%.

For the molecule `Cc1ccc(S(=O)(=O)N/N=C2\CC3CCC2(C)C3(C)C)cc1` (stereo not given), the growth was 93.5%.

For the molecule `COc1cc2c(=O)[nH]c3cc([N+](=O)[O-])ccc3c2cc1[N+](=O)[O-]`, the growth is 52.6%.
